Screen size: about 110,000 compounds; about 230 (0.21%) showed an effect of 50% or more. Many of the other results were omitted from the sample, so strong results are more common in it than they were.
Each compound was assayed against DPAP1 (Plasmodium falciparum, UniProt Q8IIJ9) (assay: primary screen, percent inhibition; read by cleavage of a fluorogenic dipeptide substrate; higher = more effect of the substance).
Sequence of DPAP1 (Q8IIJ9 whole entry, looked up): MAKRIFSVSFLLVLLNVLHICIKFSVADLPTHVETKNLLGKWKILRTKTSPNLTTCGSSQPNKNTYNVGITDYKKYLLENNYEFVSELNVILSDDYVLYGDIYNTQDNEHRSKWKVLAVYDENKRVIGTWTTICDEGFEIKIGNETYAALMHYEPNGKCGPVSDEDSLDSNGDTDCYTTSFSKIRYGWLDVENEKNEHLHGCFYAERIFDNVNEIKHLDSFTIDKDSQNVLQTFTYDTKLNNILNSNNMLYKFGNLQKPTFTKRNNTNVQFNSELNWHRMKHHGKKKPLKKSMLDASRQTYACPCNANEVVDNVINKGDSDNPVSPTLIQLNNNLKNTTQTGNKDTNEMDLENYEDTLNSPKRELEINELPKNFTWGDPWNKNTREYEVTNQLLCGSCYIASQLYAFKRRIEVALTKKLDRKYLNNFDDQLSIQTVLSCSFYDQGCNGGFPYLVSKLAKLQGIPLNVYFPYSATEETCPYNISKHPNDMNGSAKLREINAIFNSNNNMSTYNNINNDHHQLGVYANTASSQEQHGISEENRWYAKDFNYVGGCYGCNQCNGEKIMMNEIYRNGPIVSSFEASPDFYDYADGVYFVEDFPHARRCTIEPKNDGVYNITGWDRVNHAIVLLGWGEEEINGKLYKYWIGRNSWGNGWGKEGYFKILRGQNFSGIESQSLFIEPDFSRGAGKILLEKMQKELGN
Set-up: species or system P. falciparum D10 trophozoite lysates; single well
`COc1ccc(OC)c(CCNC(=O)c2noc3c2COc2ccccc2-3)c1` was tested, and the “% Inhibition @ 10 uM” value was 59.5%. `COc1ccc2nc3sc(C(=O)N4CCOCC4)cc3cc2c1` was tested, and the “% Inhibition @ 10 uM” value was 89.7%. `CCC1CCc2nc(S)c(C#N)c(C(F)(F)F)c2C1` (stereo not drawn) was tested, and the “% Inhibition @ 10 uM” value was 88.2%. `Cc1cccc(C)c1-n1c(C)cc(/C=C2\NC(=O)NC2=O)c1C` was tested, and the “% Inhibition @ 10 uM” value was 4.83%. In the case of `Cn1nc(C(=O)NCCc2ccccc2)c2c1-c1ccccc1SC2`, the “% Inhibition @ 10 uM” value is reported as -0.495%. For `c1cncc(C(c2c[nH]c3ccccc23)c2c[nH]c3ccccc23)c1`, the “% Inhibition @ 10 uM” value was 92.4%. In the case of `Cc1ccc(N(CC(=O)Nc2ccc(CC#N)cc2)S(=O)(=O)c2ccccc2)c(C)c1`, the “% Inhibition @ 10 uM” value is reported as -6.77%. For `Nc1nc(S)nc2sc3c(c12)CCN(Cc1ccccc1)C3`, the “% Inhibition @ 10 uM” value was 54.1%. For `COc1ccc(C(=O)N2CCC(N3CCCCCC3)CC2)cc1`, the “% Inhibition @ 10 uM” value was 1.91%. In the case of `OC1CCCN(Cc2ccc(OC(F)(F)F)cc2)C1` (stereo not drawn), the “% Inhibition @ 10 uM” value is reported as 1.62%. `CCN(CC)C(=O)/C=C/c1ccc(Cl)cc1` was tested, and the “% Inhibition @ 10 uM” value was 3%. `Cc1nc(C(=O)N[C@@H](CC(C)C)C(=O)NCC#N)nn1-c1ccc(Cl)cc1Cl` was tested, and the “% Inhibition @ 10 uM” value was 5.76%. In the case of `CN1CCN(C(=O)Cn2nc(-c3ccc(Cl)cc3)c3ccccc3c2=O)CC1`, the “% Inhibition @ 10 uM” value is reported as 2.95%. For `CCc1ccc(C2C3=C(O)CCCC3=NC(C)=C2C(=O)Nc2ccc(F)cc2)cc1` (stereo not drawn), the “% Inhibition @ 10 uM” value was 4.11%. For `N#CC1=C(N)SC(N)=C(C#N)C1c1cccnc1`, the “% Inhibition @ 10 uM” value was 0.731%. In the case of `COc1ccc(C(=O)CCN(C)C)cc1`, the “% Inhibition @ 10 uM” value is reported as 3.82%. `Cc1cc(C)c2c(n1)nn1c(C3CC3)cc(C(F)(F)F)nc21` was tested, and the “% Inhibition @ 10 uM” value was 2.54%. For `CCC(C)N(CCNC(=O)c1c2c(nc3ccccc13)C(=O)N(C1CCCCC1)C2)Cc1ccco1` (stereo not drawn), the “% Inhibition @ 10 uM” value was 2.48%. In the case of `NC(=O)C1CCCN(C2CCc3ccccc3C2)C1` (stereo not drawn), the “% Inhibition @ 10 uM” value is reported as -1.5%. In the case of `CCSc1nc(N)c(C#N)c(CC)c1C#N`, the “% Inhibition @ 10 uM” value is reported as 23.3%. In the case of `CCC(=O)/N=c1/n(C)c2ccccc2n1CCOc1ccccc1`, the “% Inhibition @ 10 uM” value is reported as 0.512%. `COc1ccc(OC)c(C2C3=C(O)CCCC3=NC(C)=C2C(=O)Nc2ccccn2)c1` (stereo not drawn) was tested, and the “% Inhibition @ 10 uM” value was -8.82%. With `Cc1nnc(N2CCC(C(=O)NCCc3ccc(Cl)cc3)CC2)c2nn(-c3ccccc3)c(C)c12` the “% Inhibition @ 10 uM” value was 0.58%. For `CC1CCN(S(=O)(=O)c2ccc(NC(=O)C(C)(C)C)cc2)CC1`, the “% Inhibition @ 10 uM” value was -6.17%. With `CCOC(=O)C1=C(O)/C(=C\c2cc(C)n(-c3ccccc3C(F)(F)F)c2C)N=C1C` the “% Inhibition @ 10 uM” value was 52.7%. With `c1ccc(C(CCNC2CN3CCC2CC3)c2ccccc2)cc1` (stereo not drawn) the “% Inhibition @ 10 uM” value was -0.0908%. `CC(=O)Nc1ccc(NC(=O)CN(c2cccc(F)c2)S(C)(=O)=O)cc1` was tested, and the “% Inhibition @ 10 uM” value was 8.06%. `CCCN1CCC(N2CCC(C)CC2)CC1` was tested, and the “% Inhibition @ 10 uM” value was -3.74%. With `Cn1c(SCC(=O)NCCc2ccccc2)nc2c1c(=O)n(Cc1ccccc1Cl)c(=O)n2C` the “% Inhibition @ 10 uM” value was 3.81%. With `CCOC(=O)/C=C(\C)N1N=C2c3ccc(OC)cc3CCC2C1c1ccc(OC)cc1` (stereo not drawn) the “% Inhibition @ 10 uM” value was 60.6%. For `Cc1cccc(C(=O)Nc2ccc(S(=O)(=O)N3CCCCC3)cc2)c1`, the “% Inhibition @ 10 uM” value was -1.28%. In the case of `CCOc1ccc(-c2cc(NC(=O)c3noc4c3COc3ccccc3-4)on2)cc1OCC`, the “% Inhibition @ 10 uM” value is reported as -1.72%. `CCOc1cc(C2c3c(oc4ccccc4c3=O)C(=O)N2c2nc(C)c(C(C)=O)s2)ccc1O` (stereo not drawn) was tested, and the “% Inhibition @ 10 uM” value was -0.828%. For `Cc1nc2c3ccccc3n3c(CCCC(=O)O)nnc3n2n1`, the “% Inhibition @ 10 uM” value was -2.92%. `NC(=O)c1c(NC(=O)C2CC2)sc2c1CCCCC2` was tested, and the “% Inhibition @ 10 uM” value was 50.4%. For `CCOc1ccc(C(=O)Nc2ccc(-c3nc4ncccc4o3)cc2)cc1Cl`, the “% Inhibition @ 10 uM” value was -4.82%. For `CN(CC(=O)NC1CCCCCC1)S(=O)(=O)c1ccc(F)cc1`, the “% Inhibition @ 10 uM” value was 3.17%. For `CCCCN(C)CCNC(=O)c1cc2cc3cc(OC)ccc3nc2s1`, the “% Inhibition @ 10 uM” value was 83.9%. In the case of `c1cc(CNC2CCCCC2)ccn1`, the “% Inhibition @ 10 uM” value is reported as 1.84%. With `OC(Cn1ccnc1)(c1ccc(F)cc1)c1ccccn1` (stereo not drawn) the “% Inhibition @ 10 uM” value was 2.62%. For `COc1ccc(-c2cc(-c3ccccc3)nc(SCC(=O)N3CCOCC3)c2C#N)cc1`, the “% Inhibition @ 10 uM” value was 5.24%. `COc1ccc(CNC(=O)c2noc3c2COc2ccc(C)cc2-3)cc1` was tested, and the “% Inhibition @ 10 uM” value was -3.17%. For `Cc1sc(NC(=O)COc2ccc(F)cc2F)c(C#N)c1C`, the “% Inhibition @ 10 uM” value was 93.9%. With `O=c1oc2c(cc(NS(=O)(=O)c3ccc(F)cc3)c3ccccc32)s1` the “% Inhibition @ 10 uM” value was -2.54%. In the case of `S=c1[nH]c(=S)c2c3c(sc2[nH]1)CCC3`, the “% Inhibition @ 10 uM” value is reported as 85.2%. For `COc1ccc2nc3sc(C(=O)NCCN(C)Cc4ccccc4)cc3cc2c1`, the “% Inhibition @ 10 uM” value was -2.12%. With `CCOc1ccc(S(=O)(=O)N2CCSC2c2ccc(OC)c(OC)c2)cc1` (stereo not drawn) the “% Inhibition @ 10 uM” value was 25.4%. For `Cc1ccc(S(=O)(=O)c2cc3c(=O)n4ccccc4nc3n(CCO)c2=N)cc1`, the “% Inhibition @ 10 uM” value was -4.59%. In the case of `CCn1c2ccc(F)cc2c2nnc(S)nc21`, the “% Inhibition @ 10 uM” value is reported as 32.8%. For `O=C(CN1CCOCC1)c1c[nH]c2ccccc12`, the “% Inhibition @ 10 uM” value was 7.5%. With `CC(=O)NS(=O)(=O)c1ccc(NC(=O)COc2ccc(C)cc2)cc1` the “% Inhibition @ 10 uM” value was -0.473%. `O=C1NC(=O)c2cccc3cccc1c23` was tested, and the “% Inhibition @ 10 uM” value was -4.51%. With `NC(=O)c1c(NC(=O)COc2ccc(Cl)cc2)sc2c1CCCCC2` the “% Inhibition @ 10 uM” value was 65.1%. In the case of `CCN(CC)C(=O)CSc1nc2c(c(C(F)(F)F)c1C#N)CCC2`, the “% Inhibition @ 10 uM” value is reported as 5.64%. `N#CC1=C(N)SC(N)=C(C#N)C1c1cccs1` was tested, and the “% Inhibition @ 10 uM” value was 40.6%. `O=C(CC1SC(=O)N(Cc2cccc3ccccc23)C1=O)Nc1nccs1` (stereo not drawn) was tested, and the “% Inhibition @ 10 uM” value was -2.82%. For `CC(C)c1nc2ccccc2n1Cc1ccccc1F`, the “% Inhibition @ 10 uM” value was 1.12%. With `C=CCOCC(O)CSc1nc(C)cc(C)n1` (stereo not drawn) the “% Inhibition @ 10 uM” value was 3.48%. With `Cc1nc(NC(=O)COc2ccc(C(C)(C)C)cc2)ccc1Br` the “% Inhibition @ 10 uM” value was -7.81%. For `Cc1ccc(Oc2cc(-n3nc(C)c(C(N)=O)c3N)ncn2)cc1`, the “% Inhibition @ 10 uM” value was -0.795%. With `CC(C)n1c(-c2ccc(C(=O)N3CCN(C)CC3)cc2)nc2ccccc21` the “% Inhibition @ 10 uM” value was 83.9%. `Cc1ccc2c(c1)c1nnc(S)nc1n2Cc1ccccc1` was tested, and the “% Inhibition @ 10 uM” value was 3.73%. `O=C(NCCc1ccccc1)c1noc2c1CCc1ccccc1-2` was tested, and the “% Inhibition @ 10 uM” value was -7.85%.
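Also: 30 min substrate incubation versus DMSO and 10 µM JCP410 controls.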
